Our source for the outcome values is PubChem BioAssay (EPA / NIEHS).

The source made the active and inactive calls. How the source made its calls: active means hit-call score of the fitted dose curve at least 0.9, where 1 is the maximum; inactive means score below 0.9.

The target of this assay is Transcription factor E2F1 (Homo sapiens) (UniProt Q01094). Nature of the assay: ATG_E2F_CIS: Attagene CIS-FACTORIAL HepG2 Assay for human E2F Transcription Factor 1 (AID 2282935). The settings on record: HepG2 Attagene cis-reporter, E2F reporter RNA transcripts; actives raise or lower the signal. The procedure: ATG_CIS is a cell-based, multiplexed-readout assay that uses HepG2, a human liver cell line, with measurements taken at 24 hours after chemical dosing in a 24-well plate.ATG_E2F_CIS is one of 52 assay component(s) measured or calculated from the ATG_CIS assay. It is designed to make measurements of mRNA induction, a form of inducible reporter, as detected with fluorescence intensity signals by Reverse transcription polymerase chain reaction (RT-PCR) and Capillary electrophoresis technology.Data from the assay component ATG_E2F_CIS was analyzed into 1 assay endpoint. This assay endpoint, ATG_E2F_CIS, was analyzed with bidirectional fitting relative to DMSO as the negative control and baseline of activity. Using a type of inducible reporter, measures of mRNA for gain or loss-of-signal activity can be used to understand the reporter gene at the transcription factor-level as they relate to the gene E2F1. Furthermore, this assay endpoint can be referred to as a primary readout, because this assay has produced multiple assay endpoints where this one serves a reporter gene function. To generalize the intended target to other relatable targets, this assay endpoint is annotated to the dna binding intended target family, where the subfamily is E2F transcription factor.
Transcription factor E2F1 (Homo sapiens), sequence (Q01094 whole entry, looked up): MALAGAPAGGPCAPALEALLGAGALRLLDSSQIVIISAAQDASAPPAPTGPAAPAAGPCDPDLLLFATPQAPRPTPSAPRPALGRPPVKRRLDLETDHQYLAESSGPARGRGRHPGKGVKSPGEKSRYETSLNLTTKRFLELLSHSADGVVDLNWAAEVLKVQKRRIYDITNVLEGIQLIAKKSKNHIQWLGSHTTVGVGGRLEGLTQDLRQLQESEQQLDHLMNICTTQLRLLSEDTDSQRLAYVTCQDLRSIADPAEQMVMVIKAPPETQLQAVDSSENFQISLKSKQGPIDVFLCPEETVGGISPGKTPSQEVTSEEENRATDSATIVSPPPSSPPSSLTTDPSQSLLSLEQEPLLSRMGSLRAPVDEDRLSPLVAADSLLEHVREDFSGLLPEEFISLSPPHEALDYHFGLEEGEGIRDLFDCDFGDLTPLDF
Human liver HepG2 cells are transiently transfected with multiple reporter transcription units (MRTUs) in 6-well plates using FuGene 6 reagent (Roche; 3 ml FuGene/1 mg DNA). The MRTU constructs are regulated by a cis-regulating element (promoter). […] A major difference between the CIS and TRANS system is that in CIS activities of endogenous TFs are measured, whereas the TRANS assay evaluates changes in activities of exogenous, chimeric NR-Gal4 proteins. […] At the end of 24 hour incubation, total RNA was isolated using TriZol reagent (Invitrogen). The isolated RNA is then reverse-transcribed using oligo(dT) primer and Mo-MLV reverse transcriptase (Invitrogen) with DNAse I (Ambion) treatment for 30 min. The one-tenth of the produced cDNA was amplified by PCR using Taq DNA polymerase (Invitrogen) and two reporter sequence-specific primers. The PCR products were fluorescently labeled by primer extension with 6-arboxyfluorescein (6-FAM) 5'-labeled reporter sequence-specific primer (2 min at 95 C, 20 s at 68 C and 10 min at 72 C) and these products were digested with 5U of HpaI (New England Biolabs) for 2h at 37 C. The fragments were purified using Qiaquick PCR columns (Qiagen), analyzed on an ABI 3130xL genetic analyzer (Applied Biosystems) with peak positions identified by using a set of X-rhodamine (ROX)-labeled MapMarker1000 molecular weight standards (BioVentures). The raw capillary electrophoresis data was processed using Attagraph software (Attagene).
For the molecule `Clc1ccc(Cl)c(Cl)c1`, the molecule was called inactive. With `c1ccc(NNc2ccccc2)cc1` the entry was “inactive”. In the case of `O=C(N[C@H](c1ccccc1)[C@@H]1CN2CCC1CC2)c1c(Cl)ccc(C(F)(F)F)c1Cl`, the call was inactive. For `c1ccc(C2CO2)cc1` (stereo not given), the call was inactive. On to `CCOC(=O)[C@]1(c2ccccc2)Oc2ccccc2[C@@H]1N`, for which the result was inactive. Take `O=C(Nc1ccccc1)c1ccccc1I`: the molecule was classed as inactive.

Consider `CCCSC(=O)N(CCC)CCC`, for which the result was inactive.

Consider `CNC(=O)Oc1cccc2c1OC(C)(C)C2`, for which the molecule was called inactive. With `CO[C@@H]1[C@H](OC(=O)NC(=O)CCl)CC[C@]2(CO2)[C@H]1[C@@]1(C)O[C@@H]1CC=C(C)C`, the result was inactive. With `Nc1ccc([N+](=O)[O-])cc1` the entry was “inactive”; with `N#CC(Br)Br`, “inactive”; with `Brc1ccc(Oc2ccccc2)cc1`, “inactive”. For `CC(O)CCO` (stereo not given), the outcome was inactive. With `O=C1CCCO1` the entry was “inactive”; with `CS(=O)(=O)NC(=O)c1cc(Oc2ccc(C(F)(F)F)cc2Cl)ccc1[N+](=O)[O-]`, “inactive”.

As for `[Cl-].[Cl-].[Hg+2]`, the molecule was classed as inactive. With `c1ccc(N=Nc2ccccc2)cc1`, the result was inactive. `O=C(O)C1C2CCC(O2)C1C(=O)O` (stereo not given): the molecule was called inactive. Take `CCCCCCCCCCCCCN1CC(C)OC(C)C1` (stereo not given): the molecule was classed as inactive.

`COP(=S)(OC)SCN1C(=O)c2ccccc2C1=O`: the outcome was inactive. Take `CCCCOC(=O)c1ccccc1C(=O)OCc1ccccc1`: the molecule was called inactive.

In the case of `OCCOCCO`, the call was inactive. As to `[As]#[In]`, the molecule was called inactive. For the molecule `Cc1ccc(N)c(N)c1`, the molecule was called inactive. With `O=[N+]([O-])C(Br)(CO)CO` the entry was “inactive”. For the molecule `C1=Cc2cccc3cccc1c23`, the result was inactive. In the case of `CN(C)c1ccc(C(=O)c2ccc(N(C)C)cc2)cc1`, the result was inactive.

On to `CCCCC(CC)COC(=O)c1ccc(C(=O)OCC(CC)CCCC)c(C(=O)OCC(CC)CCCC)c1` (stereo not given), for which the outcome was inactive.

For `Cc1cc(N=Nc2ccccc2C)ccc1N`, the result was inactive. `CC(C)(O)c1cnn2c(-c3ccc(F)c(-c4c(F)cccc4C#N)c3)cnc2n1`: the call was inactive. For `ClCCOCCCl`, the result was inactive. For `Clc1ccc(C(c2ccc(Cl)cc2)C(Cl)Cl)cc1` the value was “inactive”; for `c1ccc2c(c1)oc1ccccc12`, “inactive”.

As for `CCC[CH2][Sn]([Cl])([CH2]CCC)[CH2]CCC`, the result was inactive. For `CC(C)N(Cc1ccccc1)C(=O)C(C)(C)C`, the outcome was inactive. Turning to `Nc1ccc(Cc2ccc(N)cc2)cc1`, the call was inactive. For `CCOc1cccc(C2(N3CCN(c4ccccc4)CC3)CCC(C)CC2)c1` (stereo not given), the call was inactive. For the molecule `ClC1=C(Cl)C2(Cl)C3C(Cl)C=CC3C1(Cl)C2(Cl)Cl` (stereo not given), the outcome was inactive. With `CCN(CC)N=O`, the molecule was called inactive. With `Nc1cc(Cl)cc(C(=O)O)c1Cl` the entry was “inactive”.
